Screening results (PubChem BioAssay)
esBAF inh = Bmi1 luciferase reporter increase in mESCs, primary screen, esBAF inhibitor project, mouse ES cells, Bmi1 luciferase knock-in, single point; 24 h; 100% = twice the neutral-well signal; reporter increase, % at 12.5 µM; 350,000 tested, 2% active; in the data active = activation above about 40%; inconclusive = no clear call, values can overlap the other calls;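 also: 0% = median of the plate's neutral control wells and 100% = double that signal; a rise in the Bmi1 reporter signal indicates esBAF inhibition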
HIV Env fusion = inhibitors of HIV-1 Env-driven cell-cell fusion, primary screen, HeLa-JRFL effector, CEM21 target cells, luciferase | 360,000 tested, 1.1% active | inhibition, % at 12.3 µM | AID 651610, 2012;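 active = mean replicate inhibition score of at least 50 and every replicate individually at or above 50; inconclusive = only one of the two criteria met; inactive = mean below 50 and not all replicates reaching 50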;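 also: 0% = plate neutral controls and 100% = maraviroc near 300 nM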
MITF act = activators of MITF-driven TRPM1 promoter reporter, primary screen, cell-based, SK-MEL-5, luciferase, single point | SK-MEL-5 TRPM1-promoter luciferase, 24 h; % of positive control, neutral wells = 0 | activation, % at 12.5 µM | 300,000 tested, 0.75% active | AID 588334, 2011;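 active = mean activation of at least 80% with every replicate also reaching 80%; inconclusive = mean reaches 80% but some replicate falls short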;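 also: 0% = neutral control wells and 100% = parthenolide positive control wells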
Wnt act = Wnt/beta-catenin pathway activators, primary screen, cell-based, plate reader, single point; Wnt/beta-catenin reporter cell assay, activator; 300,000 tested, 1.2% active; activation, % at 9.35 µM; AID 743398, 2014; in the data active = activation above about 30%, passing the limit was not always enough; inconclusive = no clear call, values can overlap the other calls;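 also: 0% = neutral control wells and 100% = positive control wells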
miR-122 sensor = miR-122 Renilla sensor signal increase in Huh7, primary screen, miR-122 inhibitor project, cell-based, single point, plate reader; Huh7 miR-122 Renilla luciferase sensor, 48 h; neutral wells = 0, positive control = 100; activation (reporter increase), % at 12.5 µM; 340,000 tested, 0.3% active; AID 602342, 2012;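 active = mean replicate activation score at least 90 and every replicate individually at or above 90; inconclusive = only one of the two criteria met; inactive = neither criterion met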;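 also: higher luciferase means less miR-122 activity so hits act as miR-122 inhibitors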
Numbers without * were called inactive; ? = inconclusive; · = no result given; [ ] = remark or other dose. Hits are enriched below; roughly 3.4% of the tested compounds scored in any of these assays.

SMILES | esBAF inh | HIV Env fusion | MITF act | Wnt act | miR-122 sensor
COCC(=O)N1CC2(CN(Cc3ccc(OC)cc3)C2)c2c([nH]c3cc(OC)ccc23)[C@H]1CO | · | -2.6[16.7 µM] | · | · | ·
Cc1cc(NC(=O)CSc2nc3c(cc2C#N)CCCC3)no1 | · | -171.2 | 66.5 | 40.8* | ·
COc1cccc(S(=O)(=O)N[C@@H]2CC[C@H](CCn3cc(-c4ccccc4OC)nn3)O[C@H]2CO)c1 | 1.4 | -3.2[16.7 µM] | · | · | ·
O=C(CSCc1ccccc1Cl)N1CCN(c2ccccn2)CC1 | 58.1* | · | 41.4 | · | -5.4
C[C@H](CO)N1C[C@H](C)[C@H](CN(C)S(=O)(=O)c2cccs2)Oc2ncc(/C=C/c3ccccc3)cc2C1=O | 7.0 | 44.3[16.7 µM] | · | · | ·
C[C@H](CO)N1C[C@H](C)[C@@H](CN(C)C(=O)Cc2ccncc2)Oc2cc(C#CC3CCCC3)ccc2S1(=O)=O | 4.9 | -26.6[16.7 µM] | · | · | 25.8[16.7 µM]
O=C(Nc1ccc2c(c1)OCCO2)c1cccc(Br)c1 | 37.3 | -80.2 | · | 26.7 | -0.9
C[C@@H]1CN([C@H](C)CO)C(=O)Cc2cc(NC(=O)Cc3cn(C)c4ccccc34)ccc2O[C@H]1CN(C)S(=O)(=O)c1cccs1 | 3.5 | -12.4[16.7 µM] | · | · | -4.4[16.7 µM]
C[C@H](NC(=O)C[C@@H]1CC[C@H](NC(=O)C2CCOCC2)[C@@H](CO)O1)c1ccccc1 | 7.3 | 3.7[16.7 µM] | · | · | ·
CNC(=O)c1ccc(-c2cc(C(F)(F)F)nn2C)s1 | · | -24.4 | · | 35.0* | -7.2
N#C/C(=C(/O)c1cc2ccccc2o1)c1nc2ccccc2s1 | 30.5 | -1.2 | 33.6 | 21.9 | 5.3
COc1cc(NS(=O)(=O)c2ccc(C)c(C)c2)c(OC)cc1Cl | 0.3 | -43.9 | · | -5.6 | 225.7*
Cn1nc(CC(=O)Nc2ccc3c(c2)CCC3)c2ccccc2c1=O | -31.5 | 78.8* | · | -7.2 | 5.5
CO[C@@H]1CN(C)C(=O)c2cc(NC(=O)Nc3ccccc3)ccc2OC[C@H](C)N(C(=O)CN(C)C)C[C@H]1C | -4.2 | · | · | · | 0.3[16.7 µM]
COCC#Cc1ccc2c(c1)O[C@@H](CN(C)C(=O)C1CC1)[C@@H](C)CN([C@@H](C)CO)S2(=O)=O | · | -4.1[16.7 µM] | · | · | -0.6[16.7 µM]
O=C(N[C@H]1CC[C@H](CCNC(=O)c2ccccc2F)O[C@@H]1CO)c1cnccn1 | -1.4 | 7.9[16.7 µM] | · | · | ·
O=C(NC(=O)N1CCN(c2ccccc2)CC1)c1ccc(Cl)cc1 | 49.5* | -35.3 | · | · | 1.1
O=C(O)c1ccc2c3n(nc2c1)-c1ccc(Cl)cc1CO3 | · | -123.4 | · | 35.8* | ·
CCOC(=O)c1oc2c(c1C)C(=O)CCC2 | · | -54.8 | -7.6 | 0.6 | 1.1
CN(C)S(=O)(=O)c1ccc(C(=O)Nc2nc(-c3cccs3)cs2)cc1 | 19.1 | 76.4* | · | -1.8 | -11.3
COc1ccccc1C#Cc1ccc2c(c1)O[C@@H](CN(C)Cc1ccncc1)[C@@H](C)CN([C@@H](C)CO)S2(=O)=O | 9.1 | 45.6*[16.7 µM] | · | · | -6.9[16.7 µM]
CCCNC(=O)N(C)C[C@H]1Oc2cc(-c3cncnc3)ccc2S(=O)(=O)N([C@H](C)CO)C[C@@H]1C | -7.3 | · | · | · | -9.7[16.7 µM]
COc1cc(/C=C2\CC/C(=C\c3cc(OC)c(O)c(OC)c3)C2=O)cc(OC)c1O | · | 76.7* | -63.8 | 11.2 | ·
COc1ccc(S(=O)(=O)N(C)C[C@@H]2Oc3ccc(NS(=O)(=O)c4ccc(F)cc4)cc3CC(=O)N([C@H](C)CO)C[C@H]2C)cc1 | 4.8 | -4.6[16.7 µM] | · | · | -4.4[16.7 µM]
O=C(COc1ccc(C(=O)c2ccccc2)cc1)Nc1ncccc1O | · | -4.0 | 4.5 | 3.5 | 3.3
SMILES | esBAF inh | HIV Env fusion | MITF act | Wnt act | miR-122 sensor
COc1c(F)c(F)c(C(=O)Nc2ccc(N3CCN(Cc4ccccc4)CC3)cc2)c(F)c1F | -4.7 | 64.6* | 0.1 | · | -8.3
CN(C)S(=O)(=O)c1ccc2c(c1)nc(CCC(=O)NCc1ccc(Cl)cc1)n2C | · | 6.0 | -29.6 | 0.0 | 11.4
Cc1ccc(S(=O)(=O)Nc2ccc3c(c2)C(=O)N([C@H](C)CO)C[C@@H](C)[C@@H](CN(C)Cc2ccccc2)OCCCC[C@@H](C)O3)cc1 | -1.3 | 20.6[16.7 µM] | · | · | -6.8[16.7 µM]
N#C[C@@H]1[C@@H](c2ccc(C#Cc3cccnc3)cc2)[C@@H](CO)N1C(=O)NC1CCCCC1 | 1.3 | 5.8[16.7 µM] | · | · | ·
CC1CCCCN1C(=O)c1cc(-c2ccc3c(c2)OCO3)on1 (stereo unspecified) | 30.7 | -84.5 | 139.4* | 35.7* | ·
CC(C)(CSc1ncccn1)NS(=O)(=O)c1ccccc1 | 2.3 | 5.5 | -6.1 | -0.4 | 9.5
